Values joined by “and” are separate entries in the source; they are usually repeats but may differ in a detail not shown here. Identical values can stand only once. Results filed as inconclusive are left out. A call without a number means that no potency is given here. The source holds several records for some structures; these can differ, active in one and inactive in another. Active and inactive are the calls of the source. The call rests on the fitted dose curve; in most records, active means well fitted curve in the direction sought with a large enough effect in the repeat runs; inconclusive means weak or mixed curves; inactive means no such curve, though single readings can be large; an effect the other way counts as inactive or inconclusive.
Legend:
[1] = target: Cytochrome P450 2D6 (Homo sapiens) (UniProt P10635); assay: Cytochrome P450 Family 2 Subfamily D Member 6 (CYP2D6) small molecule antagonists: luciferase reporter qHTS assay (AID 1671196); further: nearly all actives have a fitted effect of over 50% in size
How it was run: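 Inhibition of CYP2D6 was gauged by loss of luminescence, since light produced tracks the luciferin generated from a proluciferin substrate. A 10 min room-temperature preincubation preceded 1 h NADPH-supported turnover.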

[2] = target: Cytochrome P450 2C19 (Homo sapiens) (UniProt P33261); assay: Cytochrome P450 Family 2 Subfamily C Member 19 (CYP2C19) small molecule antagonists: luciferase reporter qHTS assay (AID 1671197); further: nearly all actives have a fitted effect of over 65% in size
How it was run: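 Enzyme-substrate mix with proluciferin substrate (P450-Glo CYP2C19 system) preincubated with compounds 10 min at room temperature; NADPH regeneration solution added, 37C for 1 h; detection reagent stops reaction, luminescence read after 20 min. Ketoconazole positive control.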

[3] = target: Cytochrome P450 2C9 (Homo sapiens) (UniProt P11712); assay: Cytochrome P450 Family 2 Subfamily C Member 9 (CYP2C9) small molecule antagonists: luciferase reporter qHTS assay (AID 1671198); further: nearly all actives have a fitted effect of over 50% in size
How it was run: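 CYP2C9 activity was measured with a P450-Glo proluciferin substrate. Enzyme–substrate mix was held with compound for 10 min at room temperature, then NADPH regeneration solution was added for 1 h at 37C. Luciferin product was read as luminescence.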

[4] = target: Cytochrome P450 1A2 (Homo sapiens) (UniProt P05177); assay: Cytochrome P450 Family 1 Subfamily A Member 2 (CYP1A2) small molecule antagonists: luciferase reporter qHTS assay (AID 1671199); further: nearly all actives have a fitted effect of over 50% in size
How it was run: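 Signal from luciferin formed by CYP1A2 from a proluciferin substrate is read as luminescence, expressed in relative luminescence units. Compounds sit with enzyme 10 min, NADPH-driven reaction runs 1 h, all at room temperature.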

[5] = target: Voltage-gated inwardly rectifying potassium channel KCNH2 (Homo sapiens) (UniProt Q12809); assay: Human Ether-a-go-go-Related Gene (hERG) channel small molecule antagonists: fluorescence cell-based qHTS assay (AID 1671200); further: nearly all actives have a fitted effect of over 50% in size
How it was run: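 Thallium flux as potassium surrogate: FluxOR II dye loaded 1 h at room temperature into hERG-expressing U2OS cells, then stimulus buffer added after 10 min. Kinetic 480 nm excitation/540 nm emission read, 2 min.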

[6] = target: Cytochrome P450 3A4 (Homo sapiens) (UniProt P08684); assay: Cytochrome P450 Family 3 Subfamily A Member 4 (CYP3A4) small molecule antagonists: luciferase reporter qHTS assay (AID 1671201); further: nearly all actives have a fitted effect of over 50% in size
How it was run: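 Recombinant human CYP3A4 converts a proluciferin substrate to luciferin over 1 h at room temperature after NADPH regeneration solution is added (compound preincubated 10 min); detection reagent stops reaction, luminescence read 20 min later as relative units.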
Potency means the concentration at half of the fitted maximal effect.

Chain of Cytochrome P450 2C9 (Homo sapiens) (P11712 whole entry, looked up): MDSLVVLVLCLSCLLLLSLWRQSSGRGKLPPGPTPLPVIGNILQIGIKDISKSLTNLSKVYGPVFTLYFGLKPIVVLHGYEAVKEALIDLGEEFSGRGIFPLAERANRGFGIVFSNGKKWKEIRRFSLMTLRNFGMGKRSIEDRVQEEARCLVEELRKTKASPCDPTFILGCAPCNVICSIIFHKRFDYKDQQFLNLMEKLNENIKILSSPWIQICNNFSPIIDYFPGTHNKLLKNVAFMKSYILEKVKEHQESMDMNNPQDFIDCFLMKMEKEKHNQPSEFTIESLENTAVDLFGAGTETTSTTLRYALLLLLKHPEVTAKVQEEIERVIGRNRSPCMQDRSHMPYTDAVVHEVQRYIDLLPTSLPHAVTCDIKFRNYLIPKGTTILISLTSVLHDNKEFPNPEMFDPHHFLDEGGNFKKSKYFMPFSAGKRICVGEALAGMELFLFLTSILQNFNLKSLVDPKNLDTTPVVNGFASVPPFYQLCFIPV
Chain of Cytochrome P450 3A4 (Homo sapiens) (P08684 whole entry, looked up): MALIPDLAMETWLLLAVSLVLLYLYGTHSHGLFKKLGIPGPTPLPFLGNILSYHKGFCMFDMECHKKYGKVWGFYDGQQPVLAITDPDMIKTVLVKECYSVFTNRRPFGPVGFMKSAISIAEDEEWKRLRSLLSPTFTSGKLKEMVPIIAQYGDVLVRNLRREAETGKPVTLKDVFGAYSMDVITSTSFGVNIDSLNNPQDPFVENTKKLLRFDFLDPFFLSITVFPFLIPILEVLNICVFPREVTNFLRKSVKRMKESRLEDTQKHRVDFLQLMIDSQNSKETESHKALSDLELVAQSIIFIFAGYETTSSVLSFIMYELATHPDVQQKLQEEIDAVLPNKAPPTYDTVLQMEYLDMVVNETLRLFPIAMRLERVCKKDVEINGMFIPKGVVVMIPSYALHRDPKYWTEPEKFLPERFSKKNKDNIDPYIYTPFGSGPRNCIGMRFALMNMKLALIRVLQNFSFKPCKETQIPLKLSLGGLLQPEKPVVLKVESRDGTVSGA
Chain of Voltage-gated inwardly rectifying potassium channel KCNH2 (Homo sapiens) (Q12809 whole entry, looked up): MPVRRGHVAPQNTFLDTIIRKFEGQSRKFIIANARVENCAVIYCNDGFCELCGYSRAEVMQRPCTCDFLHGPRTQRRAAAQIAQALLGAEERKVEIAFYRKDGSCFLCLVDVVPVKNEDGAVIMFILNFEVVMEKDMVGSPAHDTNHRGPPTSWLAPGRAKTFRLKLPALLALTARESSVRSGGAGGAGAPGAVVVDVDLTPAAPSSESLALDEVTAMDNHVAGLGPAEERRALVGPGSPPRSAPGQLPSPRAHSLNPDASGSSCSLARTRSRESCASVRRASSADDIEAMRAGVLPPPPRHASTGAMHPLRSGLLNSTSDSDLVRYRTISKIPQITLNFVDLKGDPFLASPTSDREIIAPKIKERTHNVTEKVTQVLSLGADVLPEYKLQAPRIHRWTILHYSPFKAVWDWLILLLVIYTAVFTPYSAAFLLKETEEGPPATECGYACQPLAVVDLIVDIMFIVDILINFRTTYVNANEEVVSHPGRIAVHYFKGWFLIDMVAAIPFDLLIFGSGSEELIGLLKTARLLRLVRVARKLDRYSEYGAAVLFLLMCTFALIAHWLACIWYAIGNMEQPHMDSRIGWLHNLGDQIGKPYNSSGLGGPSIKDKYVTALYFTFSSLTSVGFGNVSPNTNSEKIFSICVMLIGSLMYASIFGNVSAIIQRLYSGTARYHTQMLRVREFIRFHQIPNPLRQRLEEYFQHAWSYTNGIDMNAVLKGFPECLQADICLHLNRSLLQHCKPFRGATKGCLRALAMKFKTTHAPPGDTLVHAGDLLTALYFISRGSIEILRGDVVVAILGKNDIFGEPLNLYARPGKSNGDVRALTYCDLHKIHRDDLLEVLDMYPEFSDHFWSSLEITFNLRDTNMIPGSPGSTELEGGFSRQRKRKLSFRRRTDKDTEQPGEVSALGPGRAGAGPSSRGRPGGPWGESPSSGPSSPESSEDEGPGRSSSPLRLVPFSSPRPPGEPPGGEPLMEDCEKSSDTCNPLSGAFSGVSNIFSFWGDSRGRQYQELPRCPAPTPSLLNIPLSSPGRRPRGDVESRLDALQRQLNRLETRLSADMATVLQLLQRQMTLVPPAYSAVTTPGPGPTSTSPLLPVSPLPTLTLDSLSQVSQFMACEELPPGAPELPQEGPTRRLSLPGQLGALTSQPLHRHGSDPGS
Chain of Cytochrome P450 1A2 (Homo sapiens) (P05177 whole entry, looked up): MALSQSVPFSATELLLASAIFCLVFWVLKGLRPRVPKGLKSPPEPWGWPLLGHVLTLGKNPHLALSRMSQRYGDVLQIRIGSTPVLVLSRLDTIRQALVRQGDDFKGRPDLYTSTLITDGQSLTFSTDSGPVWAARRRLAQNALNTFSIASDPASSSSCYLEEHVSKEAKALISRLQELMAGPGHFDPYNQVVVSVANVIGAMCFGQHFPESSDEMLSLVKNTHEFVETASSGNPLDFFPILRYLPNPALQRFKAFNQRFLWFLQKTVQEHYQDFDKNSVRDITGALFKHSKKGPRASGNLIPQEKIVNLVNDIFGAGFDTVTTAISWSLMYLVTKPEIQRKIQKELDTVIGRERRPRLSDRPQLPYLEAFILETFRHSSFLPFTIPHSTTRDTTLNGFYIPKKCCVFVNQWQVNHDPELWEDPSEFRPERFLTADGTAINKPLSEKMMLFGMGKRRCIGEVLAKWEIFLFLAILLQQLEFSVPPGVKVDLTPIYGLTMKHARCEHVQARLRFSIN
Chain of Cytochrome P450 2C19 (Homo sapiens) (P33261 whole entry, looked up): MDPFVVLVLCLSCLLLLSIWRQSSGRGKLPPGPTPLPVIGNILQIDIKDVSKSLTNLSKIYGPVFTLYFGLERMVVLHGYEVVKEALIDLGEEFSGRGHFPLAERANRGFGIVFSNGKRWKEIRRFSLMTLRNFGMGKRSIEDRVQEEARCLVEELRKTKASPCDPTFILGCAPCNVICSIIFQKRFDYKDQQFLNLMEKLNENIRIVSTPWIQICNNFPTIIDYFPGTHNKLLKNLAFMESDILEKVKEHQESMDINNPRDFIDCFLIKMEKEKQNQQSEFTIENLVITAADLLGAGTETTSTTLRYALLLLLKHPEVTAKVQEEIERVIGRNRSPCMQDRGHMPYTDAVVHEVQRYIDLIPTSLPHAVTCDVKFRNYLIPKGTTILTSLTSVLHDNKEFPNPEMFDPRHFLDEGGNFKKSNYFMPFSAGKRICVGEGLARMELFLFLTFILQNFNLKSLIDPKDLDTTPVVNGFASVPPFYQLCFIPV
Chain of Cytochrome P450 2D6 (Homo sapiens) (P10635 whole entry, looked up): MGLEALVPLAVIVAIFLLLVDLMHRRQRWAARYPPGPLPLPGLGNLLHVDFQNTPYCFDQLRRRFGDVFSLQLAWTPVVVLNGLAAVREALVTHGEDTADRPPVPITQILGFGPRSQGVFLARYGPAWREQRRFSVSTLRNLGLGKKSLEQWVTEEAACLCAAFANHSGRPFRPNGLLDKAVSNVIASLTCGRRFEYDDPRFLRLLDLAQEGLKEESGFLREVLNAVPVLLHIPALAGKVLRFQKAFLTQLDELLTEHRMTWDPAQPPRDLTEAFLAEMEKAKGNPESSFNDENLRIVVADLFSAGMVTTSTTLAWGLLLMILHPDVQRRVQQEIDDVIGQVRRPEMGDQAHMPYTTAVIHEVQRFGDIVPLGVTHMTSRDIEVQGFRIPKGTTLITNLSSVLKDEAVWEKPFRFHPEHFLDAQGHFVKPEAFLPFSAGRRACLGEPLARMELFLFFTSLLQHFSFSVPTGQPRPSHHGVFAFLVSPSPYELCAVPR

SMILES	Potency [1]	Potency [2]	Potency [3]	Potency [4]	Potency [5]	Potency [6]
C=C(C)C1CC=C(C)CC1 (stereo not drawn)	inactive	inactive	inactive	inactive	inactive	inactive
CCCCC(CC)COCC1CO1 (stereo not drawn)	inactive	inactive	inactive	inactive	inactive	inactive
CCOCCOCCO	inactive	36.6 µM (active) and inactive	inactive	inactive	inactive	inactive
Cc1cccc([N+](=O)[O-])c1C	inactive	inactive	inactive	inactive	inactive	inactive
CCCCCCCCCC(=O)OC	inactive	inactive	inactive	inactive	inactive	inactive
O=CCc1ccccc1	inactive	19.9 µM (active) and 5.64 µM (active)	25 µM (active) and 5.03 µM (active)	39.9 µM (active)	inactive	inactive
CCC(C)CO (stereo not drawn)	inactive	35.1 µM (active) and inactive	inactive	inactive	inactive	inactive
Cc1c(C(N)=O)cc([N+](=O)[O-])cc1[N+](=O)[O-]	inactive	inactive	inactive	inactive	inactive	inactive
O=C(c1ccccc1)c1ccccc1O	40.9 µM (active)	3.65 µM (active) and 22.4 µM (active)	40.9 µM (active) and 63.3 µM (active)	11.5 µM (active) and 15.9 µM (active)	inactive	inactive
CC(C)OC(=O)C(C)(C)Oc1ccc(C(=O)c2ccc(Cl)cc2)cc1	inactive	8.94 µM (active) and 5.49 µM (active)	3.56 µM (active) and 1.74 µM (active)	35.6 µM (active)	27.5 µM (active) and 8.49 µM (active)	inactive
Cc1cccc(C(=O)O)c1	inactive	inactive	inactive	inactive	inactive	inactive
CC(=O)C1(C)CC2=C(CCCC2(C)C)CC1C (stereo not drawn)	inactive	inactive	inactive	inactive	inactive	inactive
COC(C)COC(C)COC(C)CO (stereo not drawn)	inactive	inactive	22.4 µM (active)	inactive	inactive	inactive
NC=O	inactive	inactive	inactive	inactive	inactive	inactive
COC(=O)Nc1nc2ccc(S(=O)c3ccccc3)cc2[nH]1 (stereo not drawn)	inactive	79.6 µM (active) and inactive	inactive	28.2 µM (active) and 17.4 µM (active)	inactive	inactive
COc1c(Cl)c(Cl)c(Cl)c(Cl)c1Cl	inactive	inactive	inactive	28.4 µM (active) and 5.03 µM (active)	inactive	inactive
O=C(COc1ccc(Cl)cc1)N1CCN(Cc2ccc3c(c2)OCO3)CC1	1.59 µM (active) and 2.45 µM (active)	17.8 µM (active) and 17.4 µM (active)	28.3 µM (active) and 13.8 µM (active)	28.3 µM (active) and 17.4 µM (active)	19.5 µM (active) and 8.49 µM (active)	
O=C(Nc1ccc(Cl)cc1)Nc1ccc(Cl)c(Cl)c1	inactive	5 µM (active) and 7.1 µM (active) and 8.71 µM (active)	5 µM (active) and 5.64 µM (active) and 4.9 µM (active)	17.8 µM (active) and 22.4 µM (active) and 17.4 µM (active)	inactive	inactive
Cc1c(OCC(F)(F)F)ccnc1CS(=O)c1nc2ccccc2[nH]1 (stereo not drawn)	2.83 µM (active) and 1.23 µM (active)	5.64 µM (active) and 3.89 µM (active)	35.6 µM (active) and 12.3 µM (active)	31.7 µM (active) and 13.8 µM (active)	inactive	
Cc1cccc(N(C)C(=S)Oc2ccc3ccccc3c2)c1	inactive	1.26 µM (active) and 977 nM (active)	8.94 µM (active) and 6.92 µM (active)	10 µM (active) and 9.77 µM (active)		
O=C(OCc1ccccc1)c1ccccc1O	inactive	5.6 µM (active) and 17.8 µM (active)	35.6 µM (active)	31.5 µM (active) and 28.3 µM (active)	inactive	inactive
CCCCC(CC)COP(=O)(OCC(CC)CCCC)OCC(CC)CCCC (stereo not drawn)	inactive	inactive and 71 µM (active)	inactive	inactive	inactive	inactive and 5.64 µM (active)
Cc1ncc[nH]1	inactive	39.8 µM (active) and inactive	inactive	inactive	inactive	

SMILES	Potency [1]	Potency [2]	Potency [3]	Potency [4]	Potency [5]	Potency [6]
COc1ccccc1/C=C/C=O	inactive	39.9 µM (active)	inactive	29 µM (active) and 25.2 µM (active)	inactive	inactive
OC1CCCCCCCCCCC1	inactive	inactive	inactive	25.2 µM (active)	inactive	
CC(=O)Oc1ccccc1C(=O)Nc1ncc([N+](=O)[O-])s1	7.25 µM (active) and 7.76 µM (active)	3.63 µM (active) and 2.45 µM (active)	4.57 µM (active) and 2.75 µM (active)	6.46 µM (active) and 7.76 µM (active)	inactive	
c1cc(N(CC2CO2)CC2CO2)ccc1OCC1CO1 (stereo not drawn)	56.4 µM (active)	inactive and 79.6 µM (active)	63.4 µM (active) and 39.9 µM (active)	63.3 µM (active)	inactive	inactive
C[Si](C)(C)O[Si](C)(C)C	inactive	inactive	inactive	inactive	inactive	inactive
CCCCC(CC)COC(=O)c1ccc(N(C)C)cc1 (stereo not drawn)	30.9 µM (active)	40.1 µM (active) and 20 µM (active) and 6.92 µM (active)	31.9 µM (active) and 17.8 µM (active) and 15.5 µM (active)	12.7 µM (active) and 7.1 µM (active) and 4.56 µM (active)	inactive	inactive
S=C(NC1CCCCC1)NC1CCCCC1	31.1 µM (active) and 22.4 µM (active)	7.81 µM (active) and 8.94 µM (active)	12.4 µM (active) and 35.6 µM (active)	78.1 µM (active) and inactive	inactive	17.5 µM (active) and 28.3 µM (active)
CC1=CC2C3CC(C=C3C)C2C1 (stereo not drawn)	inactive	inactive and 39.9 µM (active)	inactive	inactive	inactive	inactive and 12.6 µM (active)
O=S(=O)(O)c1ccc(O)cc1	inactive	inactive	inactive	inactive	inactive	inactive
Nc1ccc(Cl)cc1Cl	inactive	inactive	inactive	31.4 µM (active) and 39.9 µM (active)	inactive	
CCCCC/C=C/C=C/C=O	inactive and 35.6 µM (active)	31.4 µM (active) and 39.9 µM (active)	35.6 µM (active)	inactive and 71 µM (active)	inactive	inactive and 39.9 µM (active)
O=C(c1ccccc1)c1ccc(O)cc1O	8.12 µM (active) and 20 µM (active)	9.11 µM (active) and 22.4 µM (active)	57.5 µM (active) and 39.9 µM (active)	25.7 µM (active) and 31.7 µM (active)	inactive	14.4 µM (active) and 25.2 µM (active)
O=C(O)c1ccccc1Nc1cccc(C(F)(F)F)c1	inactive	inactive	63.3 µM (active)	35.6 µM (active)	inactive	inactive
CC(=O)c1ccccn1	inactive	20.2 µM (active) and inactive	inactive	64 µM (active) and inactive	inactive	inactive
CCOC(=O)C(C#N)=C(c1ccccc1)c1ccccc1	inactive	5.64 µM (active) and 4.9 µM (active)	5.03 µM (active) and 4.9 µM (active)	3.56 µM (active) and 1.62 µM (active)	inactive	inactive
c1ccc2c(c1)c1cccc3ccc4cccc2c4c31		88.8 µM (active) and inactive	inactive	112 nM (active) and 20 nM (active)	inactive	inactive
Cc1ccc(C)c(O)c1C	inactive	inactive		28.1 µM (active) and 28.3 µM (active)	inactive	inactive
CCCc1c(OCCCCc2nn[nH]n2)ccc(C(C)=O)c1O		159 nM (active) and 174 nM (active)	159 nM (active) and 246 nM (active)	35.6 µM (active) and 30.9 µM (active)	inactive	
CC(C(=O)O)c1cccc(C(=O)c2ccccc2)c1 (stereo not drawn)		39.9 µM (active)	31.7 µM (active) and 30.9 µM (active)	inactive and 24.5 µM (active)	inactive	inactive
OC(CCl)CCl	inactive	inactive	inactive		inactive	inactive
Cc1ccc(C(=O)c2cc(O)c(O)c([N+](=O)[O-])c2)cc1	inactive	inactive		inactive	inactive	
C[C@]12CCC(=O)C=C1CC[C@@H]1[C@@H]2C(=O)C[C@@]2(C)[C@H]1CC[C@]2(O)C(=O)CO		25.2 µM (active)	inactive	inactive	inactive	inactive

— PubChem BioAssay (Tox21)
